The results in this text go back to PubChem BioAssay (Tox21).

Inconclusive results are not listed. Activity calls are given as the source filed them. The call rests on the fitted dose curve.
On the % scale 0 is the no-effect control and ±100 the full control effect; potency means the concentration at half of the fitted maximal effect.

5-hydroxytryptamine receptor 2A (Homo sapiens), sequence (P28223 whole entry, looked up): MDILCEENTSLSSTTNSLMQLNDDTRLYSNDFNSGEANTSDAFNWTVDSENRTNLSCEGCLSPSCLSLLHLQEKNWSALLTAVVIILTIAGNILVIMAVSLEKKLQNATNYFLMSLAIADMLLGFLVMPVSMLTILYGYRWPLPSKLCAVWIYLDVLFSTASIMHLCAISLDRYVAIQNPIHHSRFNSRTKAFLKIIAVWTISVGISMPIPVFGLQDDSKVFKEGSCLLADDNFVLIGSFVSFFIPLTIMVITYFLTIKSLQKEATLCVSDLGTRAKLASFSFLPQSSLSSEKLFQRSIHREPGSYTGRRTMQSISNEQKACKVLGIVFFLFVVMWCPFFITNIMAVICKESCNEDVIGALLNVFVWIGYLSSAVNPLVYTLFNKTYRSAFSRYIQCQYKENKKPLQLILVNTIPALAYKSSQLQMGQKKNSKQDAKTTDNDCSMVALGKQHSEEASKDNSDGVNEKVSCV

The target in this experiment is 5-hydroxytryptamine receptor 2A (Homo sapiens) (UniProt P28223). The experiment in a line: 5-hydroxytryptamine receptor 2A (HTR2A) small molecule antagonists, cell-based qHTS assay (AID 1963586). Further: nearly all actives have a fitted effect of over 45% in size. The settings on record: HTR2A-CHO cells, DOI-induced calcium flux, fluorescence; series mostly up to 61.5 µM; activity, negative = inhibition: at the top concentration. The source says:
National Center for Advancing Translational Sciences [NCATS]
Division of Preclinical Innovation [DPI]
U.S. Environmental Protection Agency [EPA]
National Institutes of Environmental Health Sciences [NIEHS]
National Toxicology Program [NTP]
U.S. Food and Drug Administration [FDA]
The HTR2A receptor is a subtype of the 5-HT2 receptor that belongs to the serotonin receptor family and is a G protein-coupled receptor (GPCR). The HTR2A-CHO cell line stably expressing human 5-hydroxytryptamine receptor 2A (HTR2A) can be used for screening antagonists of interactions between 5-HT2 and its ligands. The HTR2A-CHO calcium flux assay is a homogeneous fluorescence-based assay for detecting the intracellular calcium level using FDSS kinetic plate reader system.
Tox21 Assay Protocol Summary:
HTR2A-CHO cells were dispensed at 2000 cells/3uL/well in 1536-well black-clear bottom plates using a Multidrop Dispenser. After the assay plates were incubated at a 37 C/5% CO2 incubator for 18 h, 3 uL of Dye Loading Buffer was transferred to the assay plate by a Flying Reagent Dispenser. The assay plates were incubated at 37 C for 1h. For antagonist mode, 23 nL of compounds dissolved in DMSO, positive controls or DMSO only was transferred to the assay plate by a pin tool. After 5 min incubation at room temperature, 1.5 uL of 4-Iodo-2,5-dimethoxy-alpha-methylbenzeneethanamine hydrochloride (DOI) at 4nM was added to each well. The fluorescence intensity in the plates was measured using FDSS 7000EX kinetic plate reader for 3 min at 1 sec intervals.
As to `CCCC(c1cc(C(C)(C)C)c(O)cc1C)c1cc(C(C)(C)C)c(O)cc1C`, the “activity, negative = inhibition” value was 11.6% (inactive).

Consider `O=C(O)C[C@H](O)C[C@H](O)/C=C/c1c(C2CC2)nc2ccccc2c1-c1ccc(F)cc1`, for which the activity, negative = inhibition is -9.13% [at 12.7 µM] (inactive).

Regarding `Nc1ccc(C(=O)N2CC3CC(CN(Cc4ccccc4)C3)C2)cc1`, the “activity, negative = inhibition” value is -2.81% [at 28.5 µM] (inactive). Still for that read-out and setting: the figure for `C=CC(=O)OCCCCCCCCCC` is -6.86% (inactive); for `CCOC(=O)COc1ccc(C)cc1` it is -2.3% (inactive); for `CCC(C)CCCC(C)(C)O` (stereo not given) it is 32% (inactive).

For the molecule `Cc1nc(C2CCCCC2)c(-c2ccc(S(N)(=O)=O)c(F)c2)o1`, the “activity, negative = inhibition” value was 9.44% [at 28.5 µM] (inactive).

As to `Cc1nc2n(c(=O)c1CCN1CCC(C(=O)c3ccc(F)cc3)CC1)CCS2`, the Potency is 0.0041 µM (active). Regarding `O=Cc1ccc(F)c(Br)c1`, the “activity, negative = inhibition” value is 2.47% (inactive). Turning to `O=C(O)C(O)[C@H](O)[C@@H](O)[C@H](O)[C@H](O)CO` (stereo not given in full), the “activity, negative = inhibition” value is -35.7% (inactive). Take `C=C/C(C)=C/C/C=C(\C)CCC=C(C)C`: the “activity, negative = inhibition” value was 8.09% (inactive). As for `CC(C)(C)C1CCC(=O)CC1`, the “activity, negative = inhibition” value was -3.97% (inactive). For `CCCCCCCCCCCCSC`, the “activity, negative = inhibition” value was 8.26% (inactive). On the same count and under the same terms, the figure for `CCC(CC)C(=O)O` is -7.45% (inactive). Same read-out and setting: with `CCCCNc1c(C(=O)OCC)c(C)nc2c1cnn2CC` the figure was 6.5% [at 28.5 µM] (inactive); with `CCCCCCCCCCCCN1CCOCC1`, 1.41% (inactive). On the same count and under the same terms, the figure for `NC[C@H]1O[C@H](O[C@H]2[C@H](O[C@@H]3O[C@H](CO)[C@@H](O)[C@H]3O)C(O)[C@H](N)C[C@@H]2N)[C@H](N)[C@@H](O)[C@@H]1O` (stereo not given in full) is 2.42% [at 5.62 µM] (inactive); for `C[C@]12C=CC(=O)C=C1[C@@H](F)C[C@@H]1[C@@H]2[C@@H](O)C[C@@]2(C)[C@H]1CC[C@]2(O)C(=O)CO` it is -17.2% [at 28.5 µM] (inactive).

For the molecule `CCCC(=O)OCCC(C)C`, the “activity, negative = inhibition” value is 89.9% (inactive). Still for that read-out and setting: the figure for `NC(=O)c1ncn([C@@H]2O[C@H](CO)[C@@H](O)[C@H]2O)c1N` is -14.2% [at 28.5 µM] (inactive); for `CCCC(C)C=O` (stereo not given) it is 1.48% (inactive). As to `Cc1nc2ccc(Cl)cc2[nH]1`, the “activity, negative = inhibition” value is -13% (inactive). The same measure, in the same setting: the figure for `C/C=C(\C)C(=O)OCC/C=C\CC` is 0.306% (inactive); for `OCCC(F)(F)C(F)(F)C(F)(F)C(F)(F)C(F)(F)C(F)(F)C(F)(F)C(F)(F)F` it is -27% (inactive). As to `CCCCCCCCCCCC(=O)NCCCN(C)C`, the Potency is 1.68 µM (active). Consider `CC(C)(O)CCC(C)(C)O`, for which the “activity, negative = inhibition” value is 76.1% (inactive). The same measure, in the same setting: with `O=C(O)c1ccncc1` the figure was 46.1% (inactive); with `C=Cc1ccccc1C=C`, 5.45% [at 159 µM] (inactive). As to `CC1CCc2cc(F)cc3c(=O)c(C(=O)O)cn1c23` (stereo not given), the “activity, negative = inhibition” value is 8.92% [at 28.5 µM] (inactive).

`Cc1c(Cl)cccc1Nc1ccccc1C(=O)O`: the Potency was 16.3 µM (active). On to `CC(C)CC(=O)C1C(=O)c2ccccc2C1=O`, for which the “activity, negative = inhibition” value was 5.56% (inactive). As to `CCCCCCCCCI`, the “activity, negative = inhibition” value is -6.14% (inactive). The same measure, in the same setting: the figure for `CCCOC(=O)c1ccc(C(=O)OCCC)nc1` is -0.268% (inactive). The same measure, in the same setting: with `COc1ccc2nc(SCc3ncc(C)c(OC)c3C)[nH]c2c1` the figure was -1.69% [at 28.5 µM] (inactive); with `CC(=O)Nc1ccc(S(=O)(=O)Nc2cc(C)on2)cc1`, 2.9% [at 28.5 µM] (inactive); with `CCOC(=O)c1c(N)sc2c1CCN(Cc1ccccc1)C2`, -3.68% [at 28.5 µM] (inactive). In the case of `CC(=O)CCc1ccc(O)cc1`, the “activity, negative = inhibition” value is 1.47% (inactive). Same read-out and setting: the figure for `CCCC(=O)O[C@]1(C(=O)CC)CC[C@H]2[C@@H]3CCC4=CC(=O)CC[C@]4(C)[C@H]3[C@@H](O)C[C@@]21C` is -25.2% [at 28.5 µM] (inactive). As for `Clc1ccnc(Cl)n1`, the “activity, negative = inhibition” value was 2.4% (inactive).

As to `CC1c2ccccc2CN1NC(=O)c1ccc(Cl)c(S(N)(=O)=O)c1` (stereo not given), the “activity, negative = inhibition” value is 74% [at 28.5 µM] (inactive).
